The nature of experiment [1]: binders of probe aFSTL3 on microarray, primary screen, stem cell growth factor project, biochemical, small-molecule microarray, fluorescence 635/667 (AID 1064).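 Also: measures binding of the biotinylated anti-FSTL3 antibody to printed compounds.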 To be noted: higher = more signal.
A short description of experiment [2]: binders from COS7 lysate, DM2A8 probe, primary screen, torsin A project, cell lysate, small-molecule microarray, fluorescence 635/667 (AID 1065). The settings on record: higher = more signal, COS7 lysate expressing mutant human TOR1A.
The nature of experiment [3]: binders of probe aFGF2 on microarray, primary screen, stem cell growth factor project, biochemical, small-molecule microarray, fluorescence 635/667 (AID 1067).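 Also: measures binding of biotinylated aFGF2 protein to printed compounds on slides; z-score merges feature fluorescence and signal-to-noise across triplicate slides.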 To be noted: higher = more signal.
Experiment [4] can be described thus: binders of probe aFGF10 on microarray, primary screen, stem cell growth factor project, biochemical, small-molecule microarray, fluorescence 635/667 (AID 1071).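 Also: score merges 667 nm spot intensity and signal to noise from triplicate slides.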 To be noted: higher = more signal.
For experiment [5], the target named is Neurogenic locus notch homolog protein 2 (Homo sapiens) (UniProt Q04721). As to the kind of experiment: Notch2 binders on small-molecule microarrays, primary screen, biochemical, small-molecule microarray, 635 nm fluorescence, stem cell growth factors (AID 1073). The settings on record: Notch2 binding, higher = more signal.
Neurogenic locus notch homolog protein 2 (Homo sapiens), sequence (Q04721 whole entry, looked up, canonical isoform): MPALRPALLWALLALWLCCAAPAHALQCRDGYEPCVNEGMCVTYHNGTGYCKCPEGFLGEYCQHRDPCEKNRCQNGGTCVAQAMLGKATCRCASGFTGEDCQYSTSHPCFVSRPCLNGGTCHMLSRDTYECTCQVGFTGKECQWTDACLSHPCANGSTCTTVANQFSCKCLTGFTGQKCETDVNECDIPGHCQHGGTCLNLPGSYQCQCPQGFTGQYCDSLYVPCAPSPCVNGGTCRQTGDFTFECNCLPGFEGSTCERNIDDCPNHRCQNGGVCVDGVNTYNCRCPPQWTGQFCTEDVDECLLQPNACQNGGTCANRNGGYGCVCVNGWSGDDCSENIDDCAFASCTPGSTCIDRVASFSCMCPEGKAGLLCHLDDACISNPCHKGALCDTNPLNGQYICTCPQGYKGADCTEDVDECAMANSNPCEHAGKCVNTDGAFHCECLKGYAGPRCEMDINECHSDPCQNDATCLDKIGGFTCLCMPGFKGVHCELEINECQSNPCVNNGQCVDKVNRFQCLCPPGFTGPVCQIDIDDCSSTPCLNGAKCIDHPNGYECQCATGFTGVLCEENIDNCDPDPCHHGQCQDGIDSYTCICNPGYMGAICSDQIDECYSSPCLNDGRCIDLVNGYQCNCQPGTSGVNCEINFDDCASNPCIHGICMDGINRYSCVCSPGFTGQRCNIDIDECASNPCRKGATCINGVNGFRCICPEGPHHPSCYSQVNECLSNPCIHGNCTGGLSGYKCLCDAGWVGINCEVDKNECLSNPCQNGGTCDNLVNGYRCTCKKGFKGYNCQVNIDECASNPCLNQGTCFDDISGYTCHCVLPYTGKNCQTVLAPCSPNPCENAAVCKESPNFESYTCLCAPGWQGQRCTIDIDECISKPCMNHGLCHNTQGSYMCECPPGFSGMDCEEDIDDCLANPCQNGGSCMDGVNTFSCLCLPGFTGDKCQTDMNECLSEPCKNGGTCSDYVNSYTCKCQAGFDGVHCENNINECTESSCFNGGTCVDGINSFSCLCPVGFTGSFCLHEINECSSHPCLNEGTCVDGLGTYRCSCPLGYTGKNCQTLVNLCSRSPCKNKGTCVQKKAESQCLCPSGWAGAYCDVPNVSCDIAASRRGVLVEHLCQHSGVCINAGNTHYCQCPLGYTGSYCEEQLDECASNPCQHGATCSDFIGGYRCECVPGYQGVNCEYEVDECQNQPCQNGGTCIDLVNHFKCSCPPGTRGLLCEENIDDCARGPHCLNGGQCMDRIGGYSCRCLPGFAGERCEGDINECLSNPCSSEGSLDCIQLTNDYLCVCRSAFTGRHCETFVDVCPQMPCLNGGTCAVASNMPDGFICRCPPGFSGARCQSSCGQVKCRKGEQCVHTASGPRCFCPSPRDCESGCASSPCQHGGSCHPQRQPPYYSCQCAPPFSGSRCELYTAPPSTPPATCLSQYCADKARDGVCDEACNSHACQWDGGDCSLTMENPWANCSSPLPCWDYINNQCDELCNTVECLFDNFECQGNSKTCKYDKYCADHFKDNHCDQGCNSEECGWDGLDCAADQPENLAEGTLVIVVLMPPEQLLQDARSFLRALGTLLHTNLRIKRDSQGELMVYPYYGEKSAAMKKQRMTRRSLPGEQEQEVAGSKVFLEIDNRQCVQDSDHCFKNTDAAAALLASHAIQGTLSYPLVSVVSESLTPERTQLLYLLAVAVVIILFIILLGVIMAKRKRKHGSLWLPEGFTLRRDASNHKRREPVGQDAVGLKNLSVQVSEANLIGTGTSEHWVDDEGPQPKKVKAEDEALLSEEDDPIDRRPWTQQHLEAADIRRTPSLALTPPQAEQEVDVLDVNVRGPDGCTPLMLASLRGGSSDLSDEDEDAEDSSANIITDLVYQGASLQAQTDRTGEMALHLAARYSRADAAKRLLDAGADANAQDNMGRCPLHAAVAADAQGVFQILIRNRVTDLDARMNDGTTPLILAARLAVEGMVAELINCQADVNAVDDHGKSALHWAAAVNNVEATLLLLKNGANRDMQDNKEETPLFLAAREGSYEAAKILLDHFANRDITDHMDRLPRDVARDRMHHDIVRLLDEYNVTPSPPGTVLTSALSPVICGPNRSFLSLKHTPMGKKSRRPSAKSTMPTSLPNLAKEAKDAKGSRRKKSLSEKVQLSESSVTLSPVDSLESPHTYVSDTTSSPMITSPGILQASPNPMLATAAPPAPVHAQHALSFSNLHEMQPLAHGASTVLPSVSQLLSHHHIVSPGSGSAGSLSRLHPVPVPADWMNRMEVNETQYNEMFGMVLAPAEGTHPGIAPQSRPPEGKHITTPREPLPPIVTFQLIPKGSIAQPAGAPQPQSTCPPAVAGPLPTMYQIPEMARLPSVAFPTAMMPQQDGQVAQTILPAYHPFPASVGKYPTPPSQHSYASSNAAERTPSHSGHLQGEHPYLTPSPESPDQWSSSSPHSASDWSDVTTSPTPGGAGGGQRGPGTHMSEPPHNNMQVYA
The target of experiment [6] is Pro-neuregulin-1, membrane-bound isoform (Homo sapiens) (UniProt Q02297). As to the kind of experiment: NRG1 binders on small-molecule microarrays, primary screen, psychiatric disease protein project, biochemical, small-molecule microarray, fluorescence 635/667 (AID 1075).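 Also: score combines 667 nm spot fluorescence with signal to noise.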 The settings on record: NRG1 binding, 635 nm fluorescence, higher = more signal.
Pro-neuregulin-1, membrane-bound isoform (Homo sapiens), sequence (Q02297 whole entry, looked up, the tested form may be a part, canonical isoform): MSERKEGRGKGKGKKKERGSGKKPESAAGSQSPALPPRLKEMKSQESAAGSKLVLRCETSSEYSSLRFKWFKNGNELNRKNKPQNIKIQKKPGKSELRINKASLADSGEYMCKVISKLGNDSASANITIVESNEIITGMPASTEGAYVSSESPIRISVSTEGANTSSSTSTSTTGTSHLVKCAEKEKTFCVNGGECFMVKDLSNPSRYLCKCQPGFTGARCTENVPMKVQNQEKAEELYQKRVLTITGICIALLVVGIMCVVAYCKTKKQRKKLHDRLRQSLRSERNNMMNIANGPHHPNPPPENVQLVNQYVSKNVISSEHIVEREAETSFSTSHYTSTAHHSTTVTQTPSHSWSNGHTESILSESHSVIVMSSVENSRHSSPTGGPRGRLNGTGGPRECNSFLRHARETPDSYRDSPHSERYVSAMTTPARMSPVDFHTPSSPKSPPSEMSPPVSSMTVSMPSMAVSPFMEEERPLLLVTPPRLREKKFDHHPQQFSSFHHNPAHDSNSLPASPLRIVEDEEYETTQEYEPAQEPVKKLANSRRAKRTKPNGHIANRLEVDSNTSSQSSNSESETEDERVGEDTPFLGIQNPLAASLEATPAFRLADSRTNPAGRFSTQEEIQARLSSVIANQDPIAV
Experiment [7] relates to Neuregulin-1 EGF-like domain. Description: binders of neuregulin-1 EGF-like domain, primary screen, biochemical, small-molecule microarray, 635 nm fluorescence (AID 1081).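 Also: binding of the protein to compounds printed on small-molecule microarray slides.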 The settings on record: small-molecule microarray binding, higher = more signal.
A short description of experiment [8]: FRG1 promoter luciferase signal modulators, primary screen, FRG1 inhibition for FSHD, cell-based, C2C12 myotubes, firefly/Renilla luciferase, luminescence (AID 1084). To be noted: higher = more signal, called active from +8 up or from −8 down.
A short description of experiment [9]: binders of probe aFST on microarray, primary screen, stem cell growth factor project, biochemical, small-molecule microarray, fluorescence 635/667 (AID 1086).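 Also: score merges 667 nm fluorescence with signal-to-noise of each printed compound spot.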 To be noted: higher = more signal.
A short description of experiment [10]: binders of probe aHhip on microarray, primary screen, stem cell growth factor project, biochemical, small-molecule microarray, fluorescence 635/667 (AID 1087).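 Also: score merges spot fluorescence at 667nm with spot signal to noise ratio.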 To be noted: higher = more signal.

SMILES strings stand for the structures. Calls of active or inactive are those of the source.

In the case of `C[C@H]1Cc2c(-c3ccccc3)nc3c(c2CO1)CN(CCOc1ccccc1)CC3`, the composite z-score is -0.635 in [1]; 0.568 in [2]; -0.113 in [3]; 0.739 in experiment [4]; 1.41 in [5]; 0.135 in [6]. For the same molecule, the composite z-score in experiment [7] is 0.991; in experiment [9], 0.307; in experiment [10] it was -0.0708. Moreover, in experiment [8], the z-score is 0.53 (inactive).

For `C[C@H](c1ccccc1)N1C(=O)[C@H]2[C@@H]3C(=CC[C@H]2C1=O)C(=O)[C@H]1O[C@H]1[C@H]3O`, the composite z-score is -0.518 in [1]; 0.34 in [2]; -0.135 in [3]; 0.134 in experiment [4]; 0.582 in experiment [5]; -0.198 in [6]. Also, the composite z-score in experiment [7] is -0.133; in experiment [9], 0.128; in experiment [10] it was -0.289. The z-score in [8] was 14.4 (active).

For `COCCNC(=O)OCC1CCCC2(CC(OC(=O)NCCc3ccc(F)cc3)CC(CCC(=O)N[C@@H](C)C(=O)OC)O2)O1` (stereo not given in full), the composite z-score in experiment [1] was -0.576; in experiment [2] it was 0.37; in experiment [3] it was -0.132; in [4] it was 0.632; in experiment [5], 1.1; in experiment [6], 0.511. The composite z-score is 0.777 in experiment [7], 0.347 in [9] and -0.196 in experiment [10]. In experiment [8], the z-score is -0.0861 (inactive).

For `CC(C)[C@@H](OCc1ccccc1)[C@H](C)C=NO[C@H](C)c1cn([C@H](CO)Cc2ccccc2)nn1`, the composite z-score in [1] was -0.479; in experiment [2], 0.227; in experiment [3], -0.228; in experiment [4] it was 0.616; in experiment [5], 0.397; in experiment [6], -0.154. Also, the values for the composite z-score in experiment [7], in experiment [9] and in [10] were 0.658, 0.344 and -0.409, respectively. In addition, the z-score in experiment [8] is -0.757 (inactive).

Take `C[N+](C)(C)CCCCCCNC(=O)[C@@H]1C[C@@H]2C(=O)N3CCC[C@H]3C(=O)N2[C@@H]1c1cccc(OCCO)c1`: the composite z-score in experiment [1] is -0.0041; in experiment [2], 0.669; in experiment [3], -0.169; in experiment [4], -0.239; in experiment [5], -0.337; in experiment [6] it was 0.747. For the same molecule, the composite z-score in experiment [7] is 1.35; in experiment [9], -0.128; in experiment [10], -0.48. Moreover, the z-score in experiment [8] was 5.01 (inactive).

Turning to `COCC(=C=CC[C@@H](O)c1ccccc1OCCO)CCO`, the composite z-score was -0.181 in experiment [1]; 0.44 in experiment [2]; 0.0201 in [3]; 0.492 in experiment [4]; 0.375 in experiment [5]; 0.19 in experiment [6]. In addition, the figures for the composite z-score in experiment [7], in [9] and in [10] were 1.27, 0.175 and -0.0618, respectively. Besides, the z-score in experiment [8] was 0.0373 (inactive).

Take `CC(C)CON=C1C[C@@H](O)[C@@H](O)[C@@H]2[C@@H]3C(=O)N(Cc4ccccc4)C(=O)[C@@H]3CC[C@@H]12`: the composite z-score is -0.404 in [1]; 0.129 in experiment [2]; -0.141 in experiment [3]; 0.256 in experiment [4]; 0.455 in [5]; -0.344 in [6]. Further, the composite z-score in experiment [7] was 0.211; in experiment [9], -0.313; in experiment [10], -0.199. Moreover, the z-score in experiment [8] was 0.166 (inactive).

In the case of `C#C[C@@H](CC)O[Si](C#Cc1ccc(Oc2ccccc2)cc1)(C(C)C)C(C)C`, the composite z-score was -0.321 in experiment [1]; 0.438 in experiment [2]; -0.201 in [3]; 0.247 in experiment [4]; 0.824 in experiment [5]; 0.108 in experiment [6]. For the same molecule, the composite z-score in experiment [7] was 0.0426; in [9], 0.168; in experiment [10], -0.0193. The z-score in experiment [8] is 0.364 (inactive).

In the case of `COCC1=C2[C@@H](CCc3ccccc3)OB(O)C[C@@H]2n2c(=O)n(-c3ccccc3)c(=O)n2C1`, the composite z-score was -0.163 in [1]; -0.106 in experiment [2]; -0.0695 in [3]; 0.882 in experiment [4]; 0.112 in experiment [5]; -0.391 in [6]. In addition, the composite z-score in experiment [7] is 0.751; in experiment [9], -0.373; in [10], -0.236. Moreover, the z-score in experiment [8] is -3.23 (inactive).

As to `CC(C)[C@H](NC(=O)OC(C)(C)C)[C@@H](O)CC(=O)OC(C)(C)C`, the composite z-score in experiment [1] is -0.273; in experiment [2] it was -0.584; in experiment [3] it was -0.116; in experiment [4] it was -0.267; in experiment [5], -0.756; in [6], -0.739. For the same molecule, the composite z-score in [7] was -1.18; in experiment [9], -0.357; in experiment [10], 0.0881. For the same molecule, the z-score in experiment [8] was 0.0293 (inactive).

As for `COc1ccc(O[C@H]2C=C[C@@H](c3ccccc3)O[C@@H]2COC(=O)N2CCCCC2)cc1`, the composite z-score is -0.0055 in experiment [1]; 0.38 in experiment [2]; -0.0493 in experiment [3]; -0.479 in experiment [4]; -0.701 in experiment [5]; -0.578 in [6]. Further, the values for the composite z-score in [7], in [9] and in experiment [10] were -0.77, -0.0007 and -0.171, respectively. Moreover, the z-score in experiment [8] was -0.216 (inactive).

Regarding `CC(C)C[C@@H]1NC(=O)[C@H]2C[C@@H](C(=O)O)[C@@H](c3ccc(O)cc3)N2C1=O`, the composite z-score in experiment [1] is 1.29; in experiment [2] it was 1.31; in [3], -0.087; in [4] it was -0.211; in [5], -0.506; in [6], 1.47. For the same molecule, the composite z-score in [7] was found to be 1.29; in experiment [9], 0.123; in [10] it was 0.613. Besides, the z-score in [8] was 6.75 (inactive).

Regarding `O=C1[C@H]2[C@H]3[C@H](O)[C@H](O)CC(=NOC[C@@H](O)COCc4ccco4)[C@H]3CC[C@H]2C(=O)N1C1CCCCC1`, the composite z-score in experiment [1] was -0.749; in experiment [2], 2.19; in experiment [3], -0.254; in [4], -0.39; in experiment [5] it was -0.24; in experiment [6] it was -0.394. The composite z-score was 0.403 in experiment [7], 0.101 in experiment [9] and -0.156 in experiment [10]. For the same molecule, the z-score in [8] is -0.784 (inactive).

With `C=C(COC)/C(=C/C[C@H](OC(=O)c1ccncc1)c1ccc(CO)o1)c1cc(C(=O)OC)ccc1OC`, the composite z-score in [1] is -0.393; in [2], 0.649; in [3], 0.0026; in experiment [4] it was 0.905; in experiment [5], 0.614; in experiment [6], 0.407. Moreover, the composite z-score is 0.716 in [7], 0.404 in [9] and -0.123 in experiment [10]. Besides, the z-score in [8] is 0.0676 (inactive).

With `CC[C@@H](c1ccccc1)n1c(=O)n2n(c1=O)[C@H]1[C@H](O)[C@@H]3O[C@@H]3C(=NOCC=C(C)CCC=C(C)C)[C@H]1CC2`, the composite z-score is -0.415 in experiment [1]; 0.138 in [2]; -0.102 in experiment [3]; 0.471 in experiment [4]; 0.8 in [5]; 0.8 in [6]. Also, the composite z-score in experiment [7] is 0.89; in [9], 0.572; in experiment [10], -0.169. In experiment [8], the z-score was -0.0545 (inactive).

In the case of `CCc1cc2c(nc1CC)CCN(CCC(C)=NOC(C)CN1CCCc3nc(C)c(C)cc31)C2` (stereo not given), the composite z-score in [1] stood at 0.271; in experiment [2] it was 1.29; in experiment [3], 0.131; in experiment [4] it was 0.16; in experiment [5] it was 1.35; in experiment [6] it was 0.408. Further, the figures for the composite z-score in [7], in experiment [9] and in experiment [10] were 1.17, 1.15 and 1.17, respectively. In addition, the z-score in experiment [8] is 1.04 (inactive).

Turning to `CO[C@@H]1COC(=O)[C@H](C)NC(=O)[C@@H](C)COC(=O)CCC[C@H]1C`, the composite z-score in experiment [1] was -0.438; in experiment [2], 0.402; in [3], -0.116; in experiment [4] it was 0.686; in [5] it was 0.183; in experiment [6], -0.0231. Also, the composite z-score in experiment [7] is 1.13; in experiment [9], -0.163; in [10], -0.0296. Further, the z-score in [8] is 0.227 (inactive).

The values are drawn from PubChem BioAssay.
